A number with no mark means an inactive call. Inconclusive results are not listed. The source made the active and inactive calls. Calls come from the whole dose curve; as a rule, active = well fitted curve in the direction sought with a large enough effect; inconclusive = small, poorly fitted or top-dose-only effect, or another doubt; inactive = no such curve, though single readings can be large; an effect the other way counts as inactive or inconclusive.

For test [1], the target named is Glutathione peroxidase 1 (Homo sapiens) (UniProt P07203). Nature of the test: Primary qHTS Assay for Inhibitors of Recombinant Selenoprotein Glutathione Peroxidase 1 (GPX1) (AID 1845191). For activity, negative = inhibition: % is set by controls: 0 for no effect and ±100 for the full control effect. Note: nearly all actives have a fitted effect of over 65% in size. The method, boiled down: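 NADPH consumption tracked by fluorescence at 340/450 nm between t=0 and t=15 min, room temperature. Final mix: 10 nM GPX1, 100 nM glutathione reductase, 1 mM GSH, 0.5 mM NADPH, 0.5 mM cumene hydroperoxide, 0.01% BSA; 30 min compound–enzyme preincubation.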
(In general: Quantitative high-throughput screening tests each substance at several concentrations.)

The target of test [2] is Phospholipid hydroperoxide glutathione peroxidase GPX4 (Homo sapiens) (UniProt P36969). Briefly: Primary qHTS Assay for Inhibitors of Recombinant Selenoprotein Glutathione Peroxidase 4 (GPX4) (AID 1845192). For activity change, negative = inhibition: series mostly up to about 50 µM; % is set by controls: 0 for no effect and ±100 for the full control effect. Note: nearly all actives have a fitted effect of over 65% in size. The method, boiled down:
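NADPH consumption followed by fluorescence at 340/450 nm, t=0 and after 15 min at room temperature. Reaction started with cumene hydroperoxide (0.5 mM final) after 30 min compound–GPX4 preincubation; final 200 nM GPX4, 100 nM GR, 1 mM GSH, 0.5 mM NADPH.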

The target of test [3] is Luciferin 4-monooxygenase (Photinus pyralis) (UniProt P08659). Nature of the test: Primary firefly luciferase (FLuc) qHTS assay for identification of artifact compounds. (AID 1845220).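 For activity change, negative = inhibition: series mostly up to about 54 µM; plate controls were DMSO vehicle for no effect and no enzyme for full effect.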 Note: nearly all actives have a fitted effect of over 60% in size. The method, boiled down: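 Cell-free, 1536-well qHTS. Buffer pH 7.6 with 0.01% Tween-20 and 0.05% BSA; 10 uM D-luciferin, 10 uM ATP; 10 nM P. pyralis luciferase; luminescence after 5 min.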

Test [4] is described as follows: Primary fluorescence-based thiol-reactive (MSTI) qHTS assay for identification of artifact compounds. (AID 1845221).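 For activity change, negative = thiol reactive: series mostly up to about 54 µM; thiol-reactive compounds lower the probe fluorescence signal.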 Note: nearly all actives have a fitted effect of over 65% in size. Note: potency is the fitted concentration of half-maximal effect. The method, boiled down:
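Curve-fitted percent inhibition (4-parameter Hill) derived from fluorescence, Ex 525/Em 598 nm, scaled with Acetyl-MSTI and MSTI; 1 h incubation at room temperature.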

Test [5] deals with Nanoluciferase (engineered Oplophorus gracilirostris luciferase). Nature of the test: Primary Nanoluciferase (NLuc) qHTS assay for identification of artifact compounds. (AID 1845222).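 Note: series mostly up to about 54 µM; 0% = DMSO and -100% = no enzyme.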 The gist of the method:
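Compounds are pinned into diluted (1:55) conditioned medium of NLuc-expressing S16 cells and held 15 min at room temperature protected from light. Nano-Glo substrate follows, and luminescence is read 5 min later.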

Test [6] can be described thus: Primary redox qHTS assay for identification of artifact compounds. (AID 1845223).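 Note: 0% = DMSO and 100% = reference compound.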 The method, boiled down: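 Redox-cycling detection via DTT (250 uM final) oxidation coupled to Amplex Red (25 uM)/HRP (250 mU/mL) in HBSS. 15 min preincubation plus 30 min after DTT, room temperature. Ex/Em 525/598 nm; 4-parameter Hill fit against DMSO and 10 uM DA3003.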

Phospholipid hydroperoxide glutathione peroxidase GPX4 (Homo sapiens), sequence (P36969 whole entry, looked up): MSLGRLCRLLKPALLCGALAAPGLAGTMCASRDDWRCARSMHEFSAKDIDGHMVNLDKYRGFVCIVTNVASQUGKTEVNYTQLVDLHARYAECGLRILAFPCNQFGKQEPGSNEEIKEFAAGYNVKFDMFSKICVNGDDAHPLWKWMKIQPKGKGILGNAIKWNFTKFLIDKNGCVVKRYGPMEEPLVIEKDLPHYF
Glutathione peroxidase 1 (Homo sapiens), sequence (P07203 whole entry, looked up): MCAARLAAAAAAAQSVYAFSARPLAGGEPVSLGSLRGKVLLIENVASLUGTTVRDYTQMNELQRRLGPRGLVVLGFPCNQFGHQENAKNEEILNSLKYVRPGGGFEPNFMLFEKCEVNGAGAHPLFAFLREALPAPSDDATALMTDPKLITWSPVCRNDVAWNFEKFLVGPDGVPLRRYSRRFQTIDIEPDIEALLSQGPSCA

In the case of `C=C(C(=O)O)[C@@H]1CC[C@@]2(C)CC[C@H](O)[C@@]2(C(C)=O)C1`, the Potency entry in test [1], in test [2], in test [3], in test [5] and in test [6] was “inactive” each time. The Potency in test [4] was 11.9 µM (active).

As for `CCC(CC)C(=O)Nc1sc2c(c1C#N)CCC(C(C)(C)CC)C2` (stereo unspecified), the Potency result in test [1], in test [2], in test [3], in test [4], in test [5] and in test [6] was “inactive” in each case.

As for `O=C(O)c1ccc(CN2CCC(CN[C@@H]3C[C@H]3c3ccccc3)CC2)cc1`, the Potency result in test [1], in test [2], in test [3], in test [4], in test [5] and in test [6] was “inactive” each time.

As to `C[C@H](O)[C@H](O)/C=C/c1cccc(O)c1CO`, the Potency entry in test [1], in test [2], in test [3], in test [4], in test [5] and in test [6] was “inactive” throughout.

Take `C=C1C(=O)OC2CC3(C)C(CC12)C(C)=CC(O)C3OC(C)=O` (stereo unspecified): the Potency result in test [1], in test [2], in test [3], in test [5] and in test [6] was “inactive” throughout. Besides, the Potency in test [4] is 5.85 µM (active).

Regarding `COc1cc2c(c(OC)c1CC=C(C)C)C[C@H](c1ccc(O)cc1O)CO2`, the Potency result in test [1], in test [2], in test [3], in test [5] and in test [6] was “inactive” throughout. Besides, the Potency in test [4] was 13.1 µM (active).

For the compound `CC(=O)O[C@@H]1[C@H](O[C@@H]2O[C@@H](CO)[C@H](O)[C@H]2O)[C@@H](O[C@@H]2O[C@@H](C)[C@H](O[C@@H]3OC[C@@H](O)[C@H](O)[C@H]3O)[C@@H](O)[C@H]2O)[C@H](OC(=O)[C@]23CCC(C)(C)C[C@H]2C2=CCC4[C@@]5(C)CC[C@H](O[C@@H]6O[C@H](C(=O)O)[C@@H](O)[C@H](O)[C@H]6O[C@@H]6O[C@H](CO)[C@H](O)[C@H](O)[C@H]6O)[C@@](C)(C=O)C5CC[C@@]4(C)[C@]2(C)CC3)O[C@@H]1C` (stereo partly specified), the activity, negative = inhibition was -3.42% [at 9.52 µM] in test [1] and 0% [at 11.6 µM] in test [5]. Further, the activity change, negative = inhibition was 2.32% [at 9.73 µM] in test [2] and 4.46% [at 11.6 µM] in test [3]. Besides, in test [4], the activity change, negative = thiol reactive is 321% [at 11.5 µM]. Besides, the redox activity (% of DA3003) in test [6] is 1.35% [at 11.5 µM].

As to `CC(C)C[C@H](CC(=O)NO)C(=O)N[C@@H](Cc1ccc2ccccc2c1)C(=O)N[C@@H](C)C(=O)NCCN`, the Potency entry in test [1], in test [2], in test [3], in test [4], in test [5] and in test [6] was “inactive” each time.

As for `COC(=O)[C@H](O)[C@H]1C(C)(C)[C@H](OC(=O)C(C)C)[C@@]2(O)C(=O)[C@]1(C)C1CC[C@]3(C)C(CC(=O)O[C@H]3c3ccoc3)[C@]13O[C@@H]32` (stereo partly specified), the Potency result in test [1], in test [2], in test [3], in test [4], in test [5] and in test [6] was “inactive” in each case.

Turning to `C/C=C(\C)C(=O)OCC1OC(OC2OC(COC(=O)/C(C)=C/C)C(OC3OC(CO)C(OC(=O)/C(C)=C/C)C(OC(=O)/C(C)=C/C)C3O)C(O)C2O)C(O)C(O)C1OC1OC(CO)C(OC(=O)/C(C)=C/C)C(OC(=O)/C(C)=C/C)C1O` (stereo unspecified), the Potency entry in test [1] and in test [2] was “inactive” in each case. In test [3], the outcome is “inactive [at 11.6 µM]”. The activity change, negative = thiol reactive in test [4] is 7.54% [at 11.5 µM]. Moreover, the activity, negative = inhibition in test [5] was 0% [at 11.6 µM]. Further, the redox activity (% of DA3003) in test [6] was 2.12% [at 11.5 µM].

In the case of `CCN1CCN(Cc2ccc(NC(=O)Nc3ccc(Oc4cc(NC)ncn4)cc3)cc2C(F)(F)F)CC1`, the Potency result in test [1], in test [2], in test [3], in test [4], in test [5] and in test [6] was “inactive” throughout.

On to `CC[C@@H](O)C[C@@H]1C(C)=C[C@@H]2CCCC[C@@H]2[C@@]1(C)C(=O)O`, for which the Potency result in test [1], in test [2], in test [3], in test [4], in test [5] and in test [6] was “inactive” each time.

On to `CC(C)C[C@H](CC(=O)NO)C(=O)N[C@H](C(=O)N[C@@H](C)C(=O)NCCN)C(C)(C)C`, for which the activity, negative = inhibition in test [1] was -2.8% [at 9.52 µM]; in test [5], 2.44% [at 11.6 µM]. The activity change, negative = inhibition in test [2] is -8.26% [at 9.73 µM]; in test [3], -1.85% [at 11.6 µM]. Further, the activity change, negative = thiol reactive in test [4] was 1.54% [at 11.5 µM]. Also, the redox activity (% of DA3003) in test [6] was 0.177% [at 11.5 µM].

In the case of `CC1(C)C2CC=C(COC3OC(COC4OCC(O)(CO)C4O)C(O)C(O)C3O)C1C2` (stereo unspecified), the Potency result in test [1], in test [2], in test [3], in test [4], in test [5] and in test [6] was “inactive” in each case.

For `CC(=O)O[C@@H](CO[C@@H]1O[C@H](CO)[C@H](O)[C@H](O)[C@H]1O)[C@]1(C)C=C2CC[C@@H]3C(C)(C)[C@@H](O)CC[C@@]3(C)[C@@H]2CC1`, the Potency result in test [1], in test [2], in test [3], in test [4], in test [5] and in test [6] was “inactive” in each case.

On to `C=C(C(=O)OC)C1C(O)CC2(C)C(=O)CCC(O)(CO)C2C1O` (stereo unspecified), for which the Potency entry in test [1], in test [2], in test [3], in test [4], in test [5] and in test [6] was “inactive” in each case.

As to `CCO[C@@H]1OC(=O)C[C@@H]1NC(=O)[C@@H]1CCCN1C(=O)[C@@H](NC(=O)c1ccc(N)c(Cl)c1)C(C)(C)C`, the Potency entry in test [1], in test [2], in test [3], in test [4], in test [5] and in test [6] was “inactive” throughout.

For `CCCOc1ccc(-c2nc(OC)c3ccccc3n2)cc1`, the Potency result in test [1], in test [2], in test [3], in test [4], in test [5] and in test [6] was “inactive” each time.

As for `CC(=O)O[C@@H]1c2c(C)coc2C(=O)[C@@]23O[C@@H]2CC[C@H](C)[C@@]13C`, the Potency entry in test [1], in test [2], in test [3], in test [4], in test [5] and in test [6] was “inactive” in each case.

Turning to `C=CC1C(OC2OC(CO)C(O)C(O)C2O)OC=C(C(=O)OC)C1CC(=O)OCC1C(C)C(O)CC1C(CO)COC(=O)CC1C(C(=O)O)=COC(OC2OC(CO)C(O)C(O)C2O)/C1=C\C` (stereo unspecified), the Potency result in test [1] and in test [2] was “inactive” throughout. Further, the activity change, negative = inhibition in test [3] is -4.67% [at 11.6 µM]. The activity change, negative = thiol reactive in test [4] is 7.86% [at 11.5 µM]. Besides, in test [5], the activity, negative = inhibition is -0.732% [at 11.6 µM]. The redox activity (% of DA3003) in test [6] is 14.1% [at 11.5 µM].

Take `C=C(C(=O)O)C1CC(O)C2(C)CCCC(=C)C2C1` (stereo unspecified): the Potency entry in test [1], in test [2], in test [3], in test [4], in test [5] and in test [6] was “inactive” throughout.

Source of the values: PubChem BioAssay (NCATS).
